# Measured values: PubChem BioAssay AID1211 (NMMLSC, 2008)
# Activity calls are given as the source filed them. No rule for the calls is given here.
# Target: Estrogen receptor (Homo sapiens) (UniProt P03372)
# Assay: displacement of fluorescent estrogen from ERalpha – cell-based, Cos7 ERalpha-GFP, flow cytometry, primary screen (AID 1211);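 also: 0% = DMSO vehicle wells and 100% = no E2-Alexa633 signal left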
# Conditions: fluorescent ligand competition, at 10 µM, stronger effect = higher value
# Chain of Estrogen receptor (Homo sapiens) (P03372 whole entry, looked up): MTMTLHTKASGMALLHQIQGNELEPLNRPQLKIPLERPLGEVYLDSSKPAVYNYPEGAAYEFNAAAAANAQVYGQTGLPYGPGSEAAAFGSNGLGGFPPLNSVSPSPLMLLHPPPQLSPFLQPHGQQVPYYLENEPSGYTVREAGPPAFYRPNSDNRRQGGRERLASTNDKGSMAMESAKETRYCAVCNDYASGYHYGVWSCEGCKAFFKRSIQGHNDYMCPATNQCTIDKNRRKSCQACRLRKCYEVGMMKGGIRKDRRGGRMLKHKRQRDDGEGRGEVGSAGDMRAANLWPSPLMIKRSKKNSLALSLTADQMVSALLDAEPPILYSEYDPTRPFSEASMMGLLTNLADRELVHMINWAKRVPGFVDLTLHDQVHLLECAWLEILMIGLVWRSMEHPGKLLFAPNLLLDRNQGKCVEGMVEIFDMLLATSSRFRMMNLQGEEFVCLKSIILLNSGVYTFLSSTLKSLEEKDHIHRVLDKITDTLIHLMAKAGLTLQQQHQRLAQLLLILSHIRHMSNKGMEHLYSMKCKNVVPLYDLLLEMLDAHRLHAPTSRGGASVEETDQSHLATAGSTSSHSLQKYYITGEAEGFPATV
row,SMILES,inhibition of ligand binding
1,COc1ccc2[nH]cc(CCN=C(N)N)c2c1,1% (inactive)
2,N=c1c[n+](CCc2ccc(O)cc2)[n-]o1,7% (inactive)
3,CC(=O)c1ccc2c(c1)C1C(Cl)C(Sc3ccccc3[N+](=O)[O-])CC1C(c1ccccc1[N+](=O)[O-])N2 (stereo not drawn),79% (active)
4,Cc1ccc2c(c1Cl)NC(C(=O)O)C1CC(Sc3ccccc3[N+](=O)[O-])C(Cl)C21 (stereo not drawn),0% (inactive)
5,CC(=O)c1ccc2c(c1)C1C(Cl)C(Sc3ccccc3[N+](=O)[O-])CC1C(c1ccccc1)N2 (stereo not drawn),69% (active)
6,COc1ccc(C2(CN)CCCC2)cc1OC,2% (inactive)
7,O=C1C2CCN(CC2)C1Cc1ccc(O)cc1 (stereo not drawn),0% (inactive)
8,C[C@H]1CCC[C@@H](O)CCC/C=C/c2cc(O)cc(O)c2C(=O)O1,67% (active)
9,CC1(C)CC(CCNCc2ccc3c(c2)OCO3)(Cc2ccccc2)CCO1 (stereo not drawn),0% (inactive)
10,O=C(O)c1ccc2c(c1)C1C(Cl)C(Sc3ccccc3[N+](=O)[O-])CC1C(c1cccc([N+](=O)[O-])c1)N2 (stereo not drawn),0% (inactive)
11,CCOc1ccccc1N1C(=O)NC(=O)C(CCc2ccncc2)(CCc2ccncc2)C1=O,59% (inactive)
12,O=C(O)c1cccc2c1NC(C(=O)O)C1CC(Sc3ccccc3[N+](=O)[O-])C(Cl)C21 (stereo not drawn),0% (inactive)
13,COc1ccc(Cn2c(N)c(C(=O)NCc3ccco3)c3nc4ccccc4nc32)cc1,26% (inactive)
14,COc1ccc(CC2NCCc3cc(OC)c(OC)cc32)cc1OC (stereo not drawn),7% (inactive)
15,COc1ccc(C2(CN)CCCC2)cc1,21% (inactive)
16,O=C(O)c1cccc2c1NC(c1cccc([N+](=O)[O-])c1)C1CC(Sc3ccccc3[N+](=O)[O-])C(Cl)C21 (stereo not drawn),62% (inactive)
17,NC(=O)c1ccc(N=Nc2c(O)[nH]c(=O)[nH]c2=O)cc1,28% (inactive)
18,COc1cc2c(cc1OC)CC(C)(C)NC2,3% (inactive)
19,CCNCC1(c2ccc(OC)c(OC)c2)CCCC1,17% (inactive)
20,CC(=O)c1ccc2c(c1)C1C(Cl)C(Sc3ccccc3[N+](=O)[O-])CC1C(C(=O)O)N2 (stereo not drawn),0% (inactive)
21,Cc1ccc(S(=O)(=O)Cc2ccc(C(=O)N3CCC4(CC3)OCCO4)o2)cc1,31% (inactive)

# Same assay, conditions: fluorescent ligand competition, binding inhibition, at 0.1 µM, stronger effect = higher value
row,SMILES,inhibition of ligand binding
1,CC(=O)c1ccc2c(c1)C1C(Cl)C(Sc3ccccc3[N+](=O)[O-])CC1C(c1ccccc1[N+](=O)[O-])N2 (stereo not drawn),38%
2,C[C@H]1CCC[C@@H](O)CCC/C=C/c2cc(O)cc(O)c2C(=O)O1,74%
3,CCOc1ccccc1N1C(=O)NC(=O)C(CCc2ccncc2)(CCc2ccncc2)C1=O,24%
4,O=C(O)c1cccc2c1NC(C(=O)O)C1CC(Sc3ccccc3[N+](=O)[O-])C(Cl)C21 (stereo not drawn),1%
5,COc1ccc(Cn2c(N)c(C(=O)NCc3ccco3)c3nc4ccccc4nc32)cc1,45%
6,NC(=O)c1ccc(N=Nc2c(O)[nH]c(=O)[nH]c2=O)cc1,14%
7,Cc1ccc(S(=O)(=O)Cc2ccc(C(=O)N3CCC4(CC3)OCCO4)o2)cc1,24%
